# About 83,000 compounds went through this panel and 20% of them were active in at least one assay; those are over-represented in the sample as a whole.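 For each line, cells grew in 96-well plates with the test compound present at a single concentration for 48 hours.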 Values without a mark were called inactive. Active and inactive are the calls of the source. How the source made its calls: active means growth percent below 10; inactive means the rest.
# Test system: UO-31 renal
# Test: NCI-60 one-dose screen, 48 h (100 = growth as untreated, 0 = no growth, -100 = all killed)
# Conditions: 10 µM unless noted
row,SMILES,growth
1,NC(=O)c1ncn2c(=O)n(CCF)nnc12,41%
2,Cc1csc(/N=C(N)/N=C(\N)c2cccc(C#N)c2)n1,76.3%
3,C=C(C)[C@@H]1CC[C@]2(COCCCNCCCN)CC[C@]3(C)[C@H](CC[C@@H]4[C@@]5(C)CC[C@H](O)C(C)(C)[C@@H]5CC[C@]43C)[C@@H]12,-93% (active)
4,O=C(/C=C/c1cccc(F)c1)c1cccc(OCCCOc2cccc(C(=O)/C=C/c3cccc(F)c3)c2)c1,37.6%
5,Cc1ccc(C(=O)CSc2nc3ccccc3c(=O)n2C)cc1,56.6%
6,Cc1ccc2c(n1)C(=O)C(Cl)=C(Nc1ccc(C#N)cc1)C2=O,16.2%
7,CC(C)(O)c1cncc(-c2ccc3ncc(C#N)c(N4CCc5cc(F)c(Cl)cc54)c3c2)c1,-2.66% (active)

# Test system: TK-10 renal
# Test: as above
# Conditions: 10 µM unless noted
row,SMILES,growth
1,O=S(=O)(NCCCNc1nccc(-c2[nH]c(-c3ccccc3)nc2-c2ccc(F)c(O)c2)n1)c1cccc(F)c1,134%
2,Cn1cc(-c2cc3ncnc(Nc4ccc(NC(=O)Nc5cc(C(C)(C)C)on5)cc4)c3s2)cn1,62.5%
3,Cn1ncc2c(C(=O)c3ccc(F)cc3)nc(C(C)(C)C)nc21,82%
4,N#Cc1c(-c2cccs2)cc(-c2cnccn2)nc1SCC(=O)N/N=C/c1ccc(Cl)cc1,130%
5,O=C(/C=C/c1cc(Cl)ccc1Cl)Nc1ncc(Cc2ccc(Cl)cc2)s1,34.1%
6,CNC(=O)c1cc(N2CCc3cc(NC(=O)Nc4ccc(N5CCN(C)CC5)c(C(F)(F)F)c4)ccc32)ccn1,134%
7,CCc1cc(O)ccc1Nc1cc(-c2ccc(-n3cccn3)cc2)[nH]n1,98.6%
8,COc1ccc2[nH]cc(-c3nc(N)nnc3-c3cn(C)c4ccc(Br)cc34)c2c1,54.3%
9,CCCCCCCCCCCC(=O)NC(C)(C)C(=O)N1CCCC1C(=O)NC(C)(C)C(=O)NC(C)(C)C(=O)N1CCCC1C(=O)NC(C)(C)C(=O)NC(C)(C)C(=O)N1CCCC1C(=O)NC(C)C(=O)NCCC(=O)NC(C)C(=O)NC(C)(C)C(=O)NC(C)(C)C(=O)NC(C)(C)C(=O)NCCC(=O)NC(C)(C)C(=O)NC(C)(C)C(=O)NC(C)(C)C(=O)NC(C)C(=O)NCCC(=O)O (centres undefined),-97.1% (active)
10,CCCc1[nH]c(-c2cc(N)ccc2Cl)c2c1C(=O)CCCC2,107%
11,CC1=C(C)C(=O)C(Nc2ccc(C)cc2)=C(Br)C1=O,145%
12,O=S(=O)(Oc1ccc(-c2cn3ccsc3n2)cc1)c1cccc(C(F)(F)F)c1,98.7%
13,C#CCOc1cccc(/C(N)=N/C(N)=N/c2nc3ccccc3s2)c1,148%
14,CCOC(=O)c1c(NC(=O)c2ccc(C(F)(F)F)cc2)sc2c(CN3CCN(C)CC3)c(O)ccc12,-71.2% (active)
15,Cc1ccc(NC(=O)Nc2nc3ccc([N+](=O)[O-])cc3s2)cc1,4.02% (active)
16,CCOC(=O)c1c(NCC(=O)Nc2cccc([N+](=O)[O-])c2)sc(C(C)=O)c1C,-22.6% (active)
17,O=C(CCCCCCNC(=O)C(O)(O)C(F)(F)F)Nc1ccc(Br)cc1,-2.6% (active)
18,Cc1ccccc1N1CCN(C2=C(Cl)C(=O)c3ncccc3C2=O)CC1,68.7%
19,O=C1[C@@H]2Cc3c([nH]c4ccccc34)[C@H](c3ccc(Br)cc3)N2C(=O)CN1C1CCN(Cc2c(Cl)cccc2Cl)CC1,132%
20,Cc1ccc(CSC2=C(Cl)CN(c3ccc(Cl)cc3)C2=O)cc1,115%
21,COC(=O)CCCNCCCn1ccc2cc(NCc3cccc(-c4ccccc4)c3C)ccc21,115%
22,C#CCOc1ccccc1/C=N/Nc1nc(-c2ccc(Cl)cc2)cs1,145%
23,CC(=O)c1c([Si](C)(C)C)c2cc(C#N)ccn2c1C(=O)c1ccc(Br)cc1,98%
24,O=C(COc1ccc(/C=C2\C(=O)Nc3ccc(F)cc32)cc1)Nc1ccccc1,118%
25,COc1ccc(CC(C)=C(c2ccc(OCCN3CCCC3)cc2)c2ccc(OCCN3CCCC3)cc2)cc1,-94.4% (active)
26,O=C(CSc1nc2ccccc2c(=O)n1-c1ccc(S(=O)(=O)Nc2ccc(Cl)nn2)cc1)Nc1ccc(S(=O)(=O)Nc2ccc(Cl)nn2)cc1,106%
27,C=C(C)[C@@H]1CC[C@]2(COP(=O)(OCC)OCC)CC[C@]3(C)[C@H](CC[C@@H]4[C@@]5(C)CC[C@H](OP(=O)(OCC)OCC)C(C)(C)[C@@H]5CC[C@]43C)[C@@H]12,68.5%

# From PubChem BioAssay (NCI)
